# Experimental data reported in PubChem BioAssay AID1508602 (The Scripps Research Institute Molecular Screening Center, 2020).
# Screen size: about 650,000 compounds; about 6,800 (1%) were called active. What follows is part of a selection rich in actives, with near analogues and random picks from the rest. Values without a mark were called inactive. Rule as the data show it: active = activation above about 4.9%; inactive = the rest.
# Molecular target: G-protein coupled receptor 151 (Homo sapiens) (UniProt Q8TDV0)
# Experiment: activators of human GPR151, primary screen, cell-based, PathHunter beta-arrestin, luminescence (AID 1508602);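 also: 0% = median of compound wells and 100% = cells with positive control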
# Details: PathHunter beta-arrestin GPR151 cells, at 11.2 µM, active compounds read high
# Sequence of G-protein coupled receptor 151 (Homo sapiens) (Q8TDV0 whole entry, looked up): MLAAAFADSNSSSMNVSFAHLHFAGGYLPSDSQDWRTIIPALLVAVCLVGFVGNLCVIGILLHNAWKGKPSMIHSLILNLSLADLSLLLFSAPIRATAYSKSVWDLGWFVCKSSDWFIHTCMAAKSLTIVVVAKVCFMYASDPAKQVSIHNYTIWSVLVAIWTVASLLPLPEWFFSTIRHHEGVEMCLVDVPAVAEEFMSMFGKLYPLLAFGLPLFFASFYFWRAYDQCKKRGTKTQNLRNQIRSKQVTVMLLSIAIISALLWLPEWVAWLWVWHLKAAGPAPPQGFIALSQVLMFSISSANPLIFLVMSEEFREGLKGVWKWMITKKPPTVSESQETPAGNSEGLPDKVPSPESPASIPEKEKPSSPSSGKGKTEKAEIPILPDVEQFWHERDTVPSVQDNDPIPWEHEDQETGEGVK
row,Compound,activation
1,COc1ccc(CNCc2cccn2-c2sc(C)c(C)c2C(=O)O)cc1,0.477%
2,COc1ccc(NC(=O)Cn2c(-c3ccc(OC)cc3)cn(-c3ccc(C)cc3)c2=O)cc1,7.86% (active)
3,Cc1cccc(C(=O)Nc2ccc(C(=O)Nc3ccc(C(=O)Nc4ccccc4C)cc3)cc2)c1,2.61%
4,CCOC(=O)c1c(C)oc2c(Br)cc3oc(=O)c(C(=O)CC)cc3c12,-0.749%
5,CCOC(=O)N1CCN(Cc2nc3c(c(=O)n(C)c(=O)n3C)n2CC(C)C)CC1,-1.33%
6,CCCCNc1nc2c(c(=O)[nH]c(=O)n2C)n1CC(O)COC(C)C (stereo unspecified),0.097%
7,COc1ccccc1N(CC(=O)Nc1ccc(F)c(Cl)c1)S(=O)(=O)c1ccccc1,2.46%
8,CC(NC(=O)Nc1ccc(Br)cc1Br)(C(F)(F)F)C(F)(F)F,-0.154%
9,Oc1ccc(Cn2cc[nH]c2=S)cc1,8.86% (active)
10,CC(C)n1c(Nc2ccc3ncccc3c2)nc2c(NC3CC3)ncnc21,7.49% (active)
11,COc1ccccc1C1CCCN1C(=O)C1CCN(c2nc(C)c3ccccc3n2)CC1 (stereo unspecified),11.3% (active)
12,COc1ccc(C(=O)Nc2c(C)n(C)n(-c3ccccc3)c2=O)c(OC)c1OC,0.96%
13,Cc1sc2nc(Cc3ccccc3)[nH]c(=O)c2c1C,0.303%
14,COc1cccc(-c2nnc(SCC(=O)NCc3ccccc3)o2)c1,-0.0263%
15,COc1ccccc1N1CCN(CCNC(=O)c2ccc(F)cc2)CC1,-2.55%
16,COc1cc([N+](=O)[O-])ccc1NC(=O)C1CCCC1,0.251%
17,CCc1ccc(-n2c(C)c(C)n3c4c(=O)n(CC)c(=O)n(C)c4nc23)cc1,5.92% (active)
18,CCN(CC)CCOC(=O)c1ccc(OC)cc1OCCN(CC)CC,1.9%
19,Cc1ccc(NC(=O)Cn2cc(-c3ccccc3)c(N3CCOCC3)n2)c(C)c1,4.93% (active)
20,CCN(CC)C(=O)C1CCCN(c2nc3ncnc(NCCc4ccc(OC)cc4)c3[nH]2)C1 (stereo unspecified),0.885%
21,Cc1c(Cl)cccc1-n1c(/C=C/c2cccc3ccccc23)nc2ccccc2c1=O,1.58%
22,CCCCNC(=O)C1CCC(=O)N1Cc1ccc(F)cc1 (stereo unspecified),1.65%
23,COc1ccc([N+](=O)[O-])cc1/C=C1\C(=O)NC(=O)N(c2ccc(Br)cc2)C1=O,2.28%

row,Compound,activation
1,COCCNc1nc2nonc2nc1N(C)Cc1ccc(C)cc1,-1.03%
2,CC(C)NC(=O)CSc1nccn1Cc1ccco1,0.992%
3,O=C(NC(=S)Nc1ccc(-c2nc3ncccc3o2)cc1)c1ccc(I)cc1,-0.544%
4,COc1cc([N+](=O)[O-])ccc1NC(=S)NCc1cc(C)n(C)n1,6.53% (active)
5,COc1ccc(-c2noc(N3CCC(C(=O)NCCCOC(C)C)CC3)n2)cc1,2.42%
6,Cc1ccc(S(=O)(=O)N(C)C)cc1NC(=S)NCCc1ccc(O)c(O)c1,-0.323%
7,O=C(CCN(Cc1ccc(Cl)cc1)S(=O)(=O)c1ccc(Br)cc1)NO,0.218%
8,COc1cc(C=O)ccc1OCc1ccc(Br)cc1,-0.687%
9,COc1ccc(NC(=O)c2ccc(C(=O)Nc3ccc(OC)cc3)cc2)cc1,-0.694%
10,COc1cccc(C2SCC(=O)N2c2cccc(C)c2)c1OC (stereo unspecified),5.36% (active)
11,Cc1cc2nc(C3CCCCN3C(=O)c3cscn3)[nH]c2cc1C (stereo unspecified),-0.0121%
12,O=C(COC(=O)C(Cc1c[nH]c2ccccc12)NC(=O)c1ccco1)c1ccc(Br)cc1 (stereo unspecified),0.0528%
13,Cc1nn(C)c(C)c1-c1nc2c(NCCO)ncnc2n1C(C)C,-0.731%
14,CCOC(=O)C1=C(C)OC(N)=C(C#N)C1c1ccc2c(c1)OCO2 (stereo unspecified),0.198%
15,CCn1c(NCCO)nc2ccccc21,1.96%
16,NC1=NC(=O)/C(=C/c2ccccc2C(F)(F)F)S1,-0.392%
17,COc1ccc2nc(/C(C#N)=C\c3c[nH]c4ccccc34)[nH]c2c1,-0.394%
18,C=CCn1c(SCC(=O)NCc2ccco2)nc2sc3c(c2c1=O)CCC(C)C3 (stereo unspecified),-1.7%
19,O=C(c1ncoc1-c1cccs1)N1CCN(c2ccc(C(F)(F)F)cn2)CC1,0.0668%
20,CC1=C(C(=O)Nc2nc3ccc(Br)cc3s2)C(c2ccccc2C)C2=C(CC(C)(C)CC2=O)N1 (stereo unspecified),1.38%
21,CN(C)c1ccc(C=NCC(O)CN=Cc2ccc(N(C)C)cc2)cc1 (stereo unspecified),0.679%
22,CCOc1cc(C#N)ccc1OCC(=O)NCc1ccc2c(c1)OCO2,-0.667%
23,Oc1ccc(-c2n[nH]c(=S)o2)cc1,-2.2%
